Test results from ChEMBL document CHEMBL3988442, “University of Dundee, Small-Polar-MMV Screening Library” (2021).
Hit rate of the full screen: of about 69,000 compounds, about 950 (1.4%) showed an effect of 50% or more. For the sample, strong results were picked, then their nearest neighbours and some compounds at random.

These compounds were tested on Mycobacterium tuberculosis (assay: Cornell M. t heat shock assay; further: in the data most compounds retested in dose-response had high values).
Assay type: functional, organism-based
Set-up: dose or concentration left out as unconfirmed

SMILES | Percent Effect [%]
COc1ccc(C2CCCCCN2S(C)(=O)=O)cc1 (stereo unspecified) | -12.37
CC[C@@H]1N(Cc2ccco2)CCC[C@]12CCC(=O)N2C.O=C(O)C(F)(F)F | -19.47
CCOCc1cnc2n1CCN(C(=O)c1cn(C)c3ccccc13)C2C (stereo unspecified) | 8.997
COCCNS(=O)(=O)c1cccc2c1CN(C(=O)c1cnccn1)CC2 | 3.399
O=C1CCNc2ccc(F)cc2CN1Cc1ccco1 | 32.83
O=C(c1ccccc1)N1C[C@@H]2CC[C@H](C1)N(S(=O)(=O)c1cccnc1)C2 | -19.46
O=C(CC1CCCC1)N1C[C@H](Oc2cccnc2)[C@H]2OCCC[C@H]21.O=C(O)C(F)(F)F | 0.71
C=C1C(C)(C)[C@H]2CC[C@]1(C(=O)N1CCC(n3cc(CCO)nn3)CC1)C2 | -7.185
O=C1c2cnc(N3CCOCC3)nc2CN1C1CCS(=O)(=O)C1 (stereo unspecified) | 3.438
COCC(=O)NC[C@H]1CC[C@H](c2ccnc3ncnn32)CC1 | 20.19
CC(=O)N[C@@H]1CN(C(=O)c2cccc(C(F)(F)F)c2)C[C@H]1O | -5.977
CSc1ccc(C(=O)N2CC(=O)N(CC(C)(C)C)CC(O)C2)cc1 (stereo unspecified) | 67.49
O=C(O)C(F)(F)F.O=C(c1cnccn1)N1CC2(CCN(Cc3ccsc3)C2)C1 | -14.16
Cl.FC(F)(F)c1nc(C2CCNCC2)no1 | -8.269
Cc1nc(CNC2CCCN(c3cccnn3)C2)no1 (stereo unspecified) | -18.97
C[C@H]1CN(c2ccccn2)C[C@@]12CCN(Cc1cccnc1)C2=O.O=C(O)C(F)(F)F.O=C(O)C(F)(F)F | -8.389
CN(C)C(=O)[C@H]1C[C@@H]2CCN(C3CCOCC3)C[C@@H]2O1.O=C(O)C(F)(F)F | 2.005
CCOc1ccc(C(=O)N2CCN(c3nccn3C)CC2)cc1.Cl | -17.36
CCN1CCc2c(sc3c2C(=O)NC(/C=C/c2ccco2)N3)C1 (stereo unspecified) | -25.76
CC(C)(C)c1ncc(CNc2ccccc2Cn2cncn2)s1 | -19.95
COCCN1CCN(c2cccc(C)n2)Cc2ccc(C)nc21.O=C(O)C(F)(F)F.O=C(O)C(F)(F)F | 28.62
Cc1ccc(CNC(c2ccccc2)c2nccn2C)cc1.Cl (stereo unspecified) | 106.1
Fc1ccc(CN2CCOC[C@H](Oc3cccnc3)C2)cc1 | -34.69
Cc1ccc(-c2cn[nH]c2C2CCCN(c3ncccn3)C2)cc1 (stereo unspecified) | -0.9903

SMILES | Percent Effect [%]
Nc1ncc2c(n1)CN(C1CCCC1)C2=O | 101.8
O=C(C1CCC1)N1CC[C@H](O)[C@@H]1Cc1cccnc1.O=C(O)C(F)(F)F | 0.09339
Cc1nnc(NC(=O)CN2CCCC(Cn3cncn3)C2)s1 (stereo unspecified) | 2.027
COc1ccccc1OCCNCCn1cccn1 | -4.408
O=C(c1ccc(-c2cccc3c2CCNC3)o1)N1CCCCC1 | 37.05
CCc1nnc2n1CCN(Cc1csc(-c3cnn(C)c3)n1)C2 | 103.2
CCCN(C(=O)c1ccncc1)c1nc2c(s1)CCc1c-2cnn1C | 61.93
Cl.Cl.c1cncc(OC[C@@H]2CCC[C@@]23CNCCO3)c1 | -0.8406
c1cnn(CCNCc2csc(-c3ccsc3)n2)c1 | 52.72
CSc1ccccc1C(=O)N1C[C@H]2CC[C@@H]1CN(C(=O)C1CCC1)C2 | 6.914
CN(C)[C@@H]1CCN(C(=O)c2ccccn2)[C@H]1Cc1cnn(C)c1 | 76.59
CC(C)N(C)C[C@H]1C[C@@H]2CN(Cc3ccco3)C[C@@H]2O1.O=C(O)C(F)(F)F.O=C(O)C(F)(F)F | -4.4
COc1cccc(OC)c1CN1CC(O)CN(S(C)(=O)=O)CC1=O (stereo unspecified) | 55.83
Cn1cc(CN2CCCC23CCN(Cc2nccn2C)CC3)cn1.O=C(O)C(F)(F)F.O=C(O)C(F)(F)F | -17.58
CCOC(C)C(=O)NCCNS(C)(=O)=O (stereo unspecified) | 69.12
CN(C)C(C(=O)N1CCCC1)c1ccccc1F (stereo unspecified) | 12.45
CC(=O)N1N=C(c2ccccc2)OC1C(=O)NCC(=O)OC(C)(C)C (stereo unspecified) | 21.44
COC1CN(C(=O)CC(C)(C)C)CCC(=O)N(C)c2ccccc21 (stereo unspecified) | 48.93
O[C@@H]1CN(CC2=Cc3cc(Cl)ccc3OC2)CC[C@H]1N1CCCCCC1 | 85.47
O=C(O)C(F)(F)F.O=C([C@@H]1C[C@@H]2CCN(CCc3ccccc3)C[C@H]2O1)N1CCCC1 | 7.524
Cc1cc(C(=O)N2CCN(c3nc4ccccc4s3)CC2)no1 | -15.49
CCS(=O)(=O)N1CCOC2(CCCN(Cc3ccccn3)C2)C1.O=C(O)C(F)(F)F (stereo unspecified) | 2.925
COCCN1CC[C@@H]2OC[C@H](C(=O)NCc3cccs3)C[C@@H]2C1.O=C(O)C(F)(F)F | -7.487
CS(=O)(=O)N[C@H]1CCO[C@]2(CCN(C(=O)c3ccccn3)C2)C1.O=C(O)C(F)(F)F | 72.36

SMILES | Percent Effect [%]
CC(=O)Nc1nc(CN2CCCC2Cn2cccn2)cs1 (stereo unspecified) | -5.465
O=C(NCC(=O)N1CC2(CCCC2)c2c(F)cccc21)C1CC1 | 55.94
CC(C)c1nc2c(n1C)CCN(Cc1nc(-c3ccsc3)no1)C2 | 103.5
Cc1noc(C)c1CCC(=O)N1CCN(CCn2cncn2)CC1 | 78.74
Cc1cccc(CN2CCOCC3(CCN(C4CCOCC4)C3)C2)c1.O=C(O)C(F)(F)F.O=C(O)C(F)(F)F (stereo unspecified) | -7.998
CCc1cnc(CN(C(C)=O)C2CCN(CCc3ccccn3)C2)o1 (stereo unspecified) | -12.32
O=C(O)C(F)(F)F.O=C1COC2(CCN(C(=O)c3ccco3)CC2)CN1Cc1cccnc1 | -2.228
CC(C)(C)c1cnc(CNCC2CCCN2c2cccnn2)o1 (stereo unspecified) | -26.2
CCCOC1CCCN(c2nc(CC)nc3c2cnn3C)C1 (stereo unspecified) | 77.82
COc1cc(C(=O)NCc2ccc3c(c2)CCCN3C)cc(OC)c1Br | -0.1722
COc1ccc(C(C)N(C)Cc2c(C3CC3)[nH]c3ncccc23)cc1.Cl (stereo unspecified) | -15.93
COCCN1CCc2c(c(COc3cccnc3)nn2C)C1.O=C(O)C(F)(F)F.O=C(O)C(F)(F)F | 5.842
O=C(Nc1ccccc1)c1ccc2c(c1)C1(CCCCC1)CN2.O=C(O)C(F)(F)F | 67.01
Cc1ccc(C(C)NCCc2nccn2Cc2ccccc2)o1 (stereo unspecified) | -11.63
O=C(O)C(F)(F)F.c1ccc(N2CCC3(CCCN(c4ncccn4)C3)C2)nc1 (stereo unspecified) | -26.18
O=C(O)C(F)(F)F.O=C([C@@H]1C[C@@H]2CCN(Cc3ccoc3)C[C@H]2O1)N1CCCC1 | 5.199
Cc1ccc(CN2CCC3(C2)C(=O)N(CC(N)=O)c2ccccc23)s1 (stereo unspecified) | -35.1
CC(C)(C)c1nnc(CNc2c(F)cccc2-n2cccn2)o1 | 0.6342
CCOCCCn1c(NC(=O)c2ccc(C)nc2)nc2ccccc21 | 25.39
CNc1cncc(C2CCCN2Cc2cccc(C)n2)n1 (stereo unspecified) | 0.9246
O=C(Nc1c(N2CCCC2)cccc1N1CCCC1)c1cnccn1 | 26.63
Clc1ccc(C2(CNC3=NCCN3)CC2)cc1.I | -24.96
O=C(O)C(F)(F)F.c1cnc(N2CCC3(CCCN(Cc4ccncc4)C3)CC2)nc1 | -2.214
Cl.O=C(NC1CCCC1)c1ccc(C2CCCNC2)nc1 (stereo unspecified) | -7.361

SMILES | Percent Effect [%]
O=C(O)C(F)(F)F.O=C(c1cocn1)N1C[C@H]2CCC[C@@]2(COc2ccccn2)C1 | 21.2
Cc1ccc(C)c(CSc2nnc(C(N)Cc3ccccc3)o2)c1.Cl (stereo unspecified) | -13.89
CSCCC1c2nc[nH]c2CCN1Cc1ccccc1C#N (stereo unspecified) | 12.31
COCCN1CCC2(C1)c1ccccc1S(=O)(=O)N2C.O=C(O)C(F)(F)F (stereo unspecified) | 24.71
CS(=O)(=O)CCC(=O)Nc1cnn(-c2ccccc2Cl)c1 | -2.43
Cn1nc(CN2CCCN(C3CCCC3)CC2)c2c(Cl)cccc21 | 57.91
Cc1cnc(CN(C)C2CCN(Cc3nc4ccccc4o3)C2)o1 (stereo unspecified) | -16.63
Cc1noc(C(C)NC(=O)[C@@H](C)NC(=O)OC(C)(C)C)n1 (stereo partly specified) | 4.198
C1CC(CN2CCc3c(nnn3CC3CC3)C2COCC2CC2)C1.O=C(O)C(F)(F)F (stereo unspecified) | -20.7
CN1CCN(Cc2cccnc2)C(=O)C12CCN(Cc1ccco1)CC2.O=C(O)C(F)(F)F.O=C(O)C(F)(F)F.O=C(O)C(F)(F)F | 5.064
COCCN1CC2(CCOCC2)c2cc(NC(=O)C3CC=CC3)ccc21.O=C(O)C(F)(F)F | 100.7
COc1cc(N2C[C@@H]3COC[C@]3(COCc3cccc(C)n3)C2)ncn1.O=C(O)C(F)(F)F.O=C(O)C(F)(F)F | 1.772
CNC(=O)CN1CC[C@H]2CN(C(=O)c3ccc(C)cc3)C[C@H]2C1.O=C(O)C(F)(F)F | -25.29
COc1cccnc1-c1ccc(F)c2c1OC(CN)C2 (stereo unspecified) | -14.02
Cc1nc[nH]c1C(=O)N1CCC2(CC1)CN(CCN(C)C)C(=O)O2 | 17.79
COc1ccc2c(c1)CN(Cc1nc3ccsc3c(=O)[nH]1)CC2 | 63.99
CCn1cc(N2Cc3nc(N(C)C)ncc3C2=O)cn1 | 8.315
Cc1csc([C@@H]2C[C@H]3CN(c4ncc(F)cn4)C[C@H]3O2)n1.O=C(O)C(F)(F)F | 25.07
CS(=O)(=O)CCn1ccc(NC(=O)Cc2ccccc2Cl)n1 | -16.05
COCCCNC(=O)CN(C)C(=O)c1cc(Cl)ccc1O | 100.8
CCc1n[nH]c(C(=O)NCCn2ccnc2C)c1C | -101
CC(=O)N(Cc1noc(C2CC2)n1)C1CCN(Cc2ccncc2)C1 (stereo unspecified) | -2.088
COc1ccc(CN(C(=O)C2CCCS2)c2ccncc2)cc1 (stereo unspecified) | 99.59
CN(C)c1ncc(-c2cccc(C(N)=O)c2)c(C2CNCCO2)n1.Cl (stereo unspecified) | -21.53
